Bioassay records: PubChem, National Center for Advancing Translational Sciences (NCATS)
NS1 inh: qHTS Assay for Inhibitors of Influenza NS1 Protein Function; 0.4% of 270,000 active; Potency, µM (doses to about 46.1 µM); calls by dose curve; further: actives are rising curves; nearly all actives have a fitted effect of over 50% in size
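OD600 was taken as the measure of yeast growth restored by compound in an NS1-expressing S. cerevisiae strain. Cells had been washed out of glucose medium and diluted 1:100 into galactose -URA medium, pH 6.0.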
CHX counter: Cycloheximide Counterscreen for Small Molecule Inhibitors of Shiga Toxin; cell reporter, cycloheximide protein synthesis inhibition counterscreen; max response, %; 12% of 300,000 active; in the data active means max response mostly above about 13%, no sharp cut-off; inactive means mostly below about 14%; further: read at 38.3 µM for the half of the compounds with a filed dose
Pf growth 48h: Primary qHTS for delayed death inhibitors of the malarial parasite plastid, 48 hour incubation | P. falciparum luciferase growth in erythrocytes, 48 h | Potency, µM (doses to about 28.7 µM), most hits filed as inhibitors | 5.9% of 310,000 active
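A one-generation exposure of luciferase-tagged malaria parasites in RPMI 1640/Albumax erythrocyte culture, 37 C and 5% CO2. Inhibition is inferred from decreased luminescence after adding detection reagent.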
Shiga inhibitor: A qHTS for Small Molecule Inhibitors of Shiga Toxin | Vero cells, Shiga toxin protein synthesis inhibition reporter | inhibition, % at 38.7 µM | 9.2% of 290,000 active | AID 2315, 2010; in the data active means inhibition mostly above about 28%, no sharp cut-off; inactive means mostly below about 43%
Pf growth 96h: Primary qHTS for delayed death inhibitors of the malarial parasite plastid, 96 hour incubation; P. falciparum luciferase reporter growth, 96 h; Potency, µM (top dose mostly 28.7 µM), usual class: inhibitors; 6.9% of 320,000 active; AID 504834, 2011
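Parasite growth measured via integrated firefly luciferase reporter in P. falciparum. Infected erythrocytes at 2% hematocrit, 0.05% parasitemia final were treated 96 hours at 37 C under 5% CO2, and luminescence was read.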
Of the large screens only hits and unclear results are named; the others gave an inactive call. Rows were chosen to be rich in hits. Some 21% of all compounds tested hit in one or more screens of this group. Unless noted, the call rests on the fitted dose curve; in most records, active means well fitted inhibition curve with a large enough effect; inconclusive means small, poorly fitted or top-dose-only effect, or another doubt; inactive means no such curve, though single readings can be large or run the other way.

CCCC1NC(=S)N(C2CCCCC2)C1=O (configuration not stated)	Pf growth 96h 2.94µM
NNC(=O)c1ccc2ccccc2n1	none (no result: NS1 inh)
CC(C)CNC(=O)c1cccc(C(=O)NCC(C)C)c1	none (no result: Pf growth 96h)
CC(C)CN(C(=O)c1ccc(=O)n(C)n1)c1nc2ccccc2s1	CHX counter 15
CCCCC(=O)Nc1ccc(NC(=O)C2CC2)cn1	none
Cc1ccc(OCc2cc(C(=O)NC3CCOC3)no2)cc1C (configuration not stated)	CHX counter 20, Shiga inhibitor 25
COc1cccc(-c2noc(N)c2C#N)c1	CHX counter 17, Pf growth 48h 7.4µM
N/C(Cc1ccc(Cl)c(Cl)c1)=N\OC(=O)c1ccc(Br)o1	Pf growth 48h 15µM, Pf growth 96h 15µM
CC(=O)N[C@H]1C(O[C@@H]2O[C@H](C[C@@H](O)[C@H]3O[C@@H](N4CCC(=O)NC4=O)[C@H](O)[C@@H]3O)[C@H](O)[C@H](O)[C@H]2NC(=O)/C=C/CCCCCCCCCCC(C)C)OC(CO)[C@@H](O)[C@@H]1O (some centres not stated)	none (no result: NS1 inh, Pf growth 48h, Pf growth 96h)
CN(C)C(=O)C1CCN(Cc2c[nH]c3ccccc23)CC1	none (no result: CHX counter, Pf growth 48h, Shiga inhibitor, Pf growth 96h)
O=C(/C=C/c1cccs1)NC1CCS(=O)(=O)C1 (configuration not stated)	none
O=C(O)[C@H]1[C@H](C(=O)O)[C@H](C(=O)O)C[C@@H]1C(=O)O	none (no result: CHX counter, Pf growth 48h, Shiga inhibitor, Pf growth 96h)
Cc1nc2ccccc2n1CC(=O)OCC(=O)NC1CC1	none
O=C(NNC(=S)Nc1ccc(Cl)cc1Cl)c1ccncc1	CHX counter 14, Pf growth 96h 4.1µM
O=C(O)c1ccc(/C=C2\COc3ccccc3C2=O)cc1	CHX counter 22
CCCCNC(=O)Nc1ccc(Br)cn1	CHX counter 36, Shiga inhibitor 31
O=C(CCc1nnc(C2(c3ccc(Cl)cc3)CCC2)o1)NC1CC1	CHX counter 14.0, Pf growth 48h 10.4µM
COC(=O)c1cnc2ccccc2n1	CHX counter 16
C=CCNC(=S)N1CCN(CCN=CC2=C(O)CC(c3ccc(Cl)cc3)CC2=O)CC1 (configuration not stated)	Pf growth 48h inconclusive (no result: NS1 inh)
COC(=O)CCCNC(=O)CC1C(=O)NCCN1Cc1ccoc1 (configuration not stated)	Pf growth 96h 13µM
O=c1cc(-c2cccc(F)c2)[nH]c2cc(Cl)ccc12	none (no result: NS1 inh, Pf growth 48h, Pf growth 96h)
O=C(COc1ccc(S(=O)(=O)NC2CCCCC2)cc1)Nc1ccc2c(c1)OCCO2	Pf growth 96h inconclusive (no result: Pf growth 48h)
N#Cc1nc(-c2cccc3ccccc23)oc1N1CCCCC1	CHX counter 22
COc1ccc2cc(CCNC(=O)c3cc4ccccc4o3)c(=O)[nH]c2c1	Pf growth 96h 1.47µM
COc1cc(/C=C2/CCc3ccccc3C2=O)cc(OC)c1OC	Pf growth 48h inconclusive, Pf growth 96h inconclusive
Cc1ccccc1N(CC(=O)NCCSc1ccccn1)S(=O)(=O)c1ccccc1	Pf growth 48h inconclusive, Pf growth 96h 10µM
CCn1cc(C2CC(=O)NC2=O)c2ccccc21 (configuration not stated)	none
CC(C)(C)OC(=O)[C@H]1[C@H](c2ccc([N+](=O)[O-])cc2)C2(C(=O)c3ccccc3C2=O)C2c3ccccc3C=NN21 (some centres not stated)	CHX counter 12, Pf growth 48h 13µM, Pf growth 96h 1.9µM
O=C(/C=C/c1cccs1)c1ccc(NC(=O)c2cccc(Br)c2)cc1	CHX counter 62.1, Pf growth 48h inconclusive, Shiga inhibitor 131.5
COc1cc(S(=O)(=O)NCc2ccccc2Cl)ccc1-n1cnnn1	none
O=C1CSC2(CCN(CCCN3c4ccccc4Sc4ccc(Cl)cc43)CC2)N1	Pf growth 48h inconclusive, Pf growth 96h 8.5µM (no result: CHX counter, Shiga inhibitor)
COc1ccc(CCn2c(N)c(C(=O)NCc3ccco3)c3nc4ccccc4nc32)cc1OC	Pf growth 48h 5.22µM
O=C(Cc1ccccc1)N1CCN=C1SCc1cccc([N+](=O)[O-])c1	Pf growth 48h inconclusive (no result: NS1 inh)
Cc1cc(N/N=C/c2cccc(Cl)c2)nc(-n2nc(C)cc2C)n1	Pf growth 48h 1.2µM, Pf growth 96h inconclusive
COc1ccc(S(=O)(=O)N2CCCCC2)cc1NC(=O)c1c(F)cccc1Cl	Pf growth 48h 8.3µM, Pf growth 96h 2.9µM (no result: NS1 inh, CHX counter, Shiga inhibitor)
CC1(C)CC(=O)C(N=Nc2cc3c(cc2[N+](=O)[O-])OCCO3)=C(O)C1	none (no result: NS1 inh)
CN(C)CCCN(C(=O)COc1ccccc1)c1nc2ccc(Cl)cc2s1	none (no result: NS1 inh)
COc1ccc(/C=C2\COc3ccccc3C2=O)c(OC)c1	CHX counter 43, Pf growth 48h inconclusive, Shiga inhibitor 71, Pf growth 96h 9.3µM
CCOC(=O)C1=C(O)CSC1=Nc1ccccc1	none
COc1ccccc1N/C=C(\C#N)c1nc2ccccc2[nH]1	Pf growth 48h inconclusive
Cc1ccccc1NC(=O)Cn1nc(C(=O)O)c2ccccc2c1=O	none
COc1ccc(Cl)c(N2CCN(CCCNC(=O)Nc3ccc(C)cc3)CC2)c1	Pf growth 48h 13µM (no result: Pf growth 96h)
O=c1c2ccccc2ncn1-c1cccc(Br)c1	Pf growth 96h 1.7µM
CCOc1c(Cl)cc(CNc2nnnn2C)cc1OC	Pf growth 48h 5.9µM
COc1ccc(/C=N/NC(=O)c2cccc(NC(=O)c3ccccc3Cl)c2)cc1OC	none (no result: NS1 inh)
Cc1nccn1-c1c2c(c(C#N)c3nc4ccccc4n13)CCC2	none
COCc1cc(C)nc2sc(C(=O)Nc3cccc(OC)c3)c(N)c12	CHX counter 54, Shiga inhibitor 66, Pf growth 96h inconclusive
CN1CCN(C(=O)c2cc(-c3ccc(O)cc3)on2)CC1	none (no result: CHX counter, Pf growth 48h, Shiga inhibitor, Pf growth 96h)
N#Cc1cc2c(nc1SCc1ccccc1)CCC2	none
COC(=O)C1=C(c2ccc(OCc3ccccc3)cc2)C[C@@H]2CC[C@H]1N2C(=O)NC1CCN(Cc2ccccc2)CC1	Pf growth 48h 9.3µM, Pf growth 96h inconclusive (no result: NS1 inh, CHX counter, Shiga inhibitor)
O=C(CS(=O)(=O)c1ccccc1)Nc1ccc(Br)cn1	CHX counter 19, Shiga inhibitor 26
O=C(c1cc(-c2ccc(Br)cc2)on1)N1CCOCC1	CHX counter 20.9, Shiga inhibitor 59.2
CCCc1nnc(NC(=O)CC(C)c2ccccc2)s1 (configuration not stated)	none
O=C(NCCc1ccc(Cl)cc1)c1ccc2ccccc2n1	CHX counter 22, Shiga inhibitor 70
Cc1ccc2nc(NC(=O)CSCc3ccccc3)sc2c1	Pf growth 96h inconclusive (no result: Pf growth 48h)
O=C(NCCc1ccccc1)c1cnc2ccccc2n1	CHX counter 32, Shiga inhibitor 106, Pf growth 96h inconclusive
COc1ccc(/C=C2\COc3ccccc3C2=O)cc1OC	CHX counter 45, Shiga inhibitor 65
